# Assay results from PubChem BioAssay.
# Activity calls are given as the source filed them.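 The calls were made as follows, unless noted: active = visually confirmed hit in the image check and inhibition above 20%; inconclusive = visually confirmed hit but inhibition not above 20%; inactive = no visual hit in the image check.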
# Key:
# [1] = inhibitors of TNFa-induced NFkB p65 translocation, primary screen, imaging, HUVEC, MLSMR starter and 10KST1 sets (AID 438;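 active = inhibition above 20% together with a positive visual image hit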;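 also: compound added about 3h40 before a 20 min TNFalpha stimulation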;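 as to inhibition: signal is the nuclear over cytoplasmic p65 intensity ratio per well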); details: HUVEC TNFa-induced p65 nuclear translocation; cell count: measured here: nuclei count (cytotoxicity indicator), at 2.08 µM; inhibition: at 2 µM, stronger effect = higher value, 0% TNFa-plus-vehicle, 100% no-TNFa wells
# [2] = inhibitors of mutant huntingtin aggregation, primary screen, imaging, exon1htt(103Q)mCFP cells, high-content imaging (AID 483;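 active = visual image review flags a hit and inhibition of aggregation exceeds 20%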;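 also: compound exposure lasted 3 days before fixation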;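 as to nuclei count: percent of the per-plate median nuclei count of sample wells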); details: exon1htt(103Q)mCFP cell line, aggregate imaging, at 2 µM; inhibition of aggregation: stronger effect = higher value; nuclei count: measured here: cell count, toxicity
# [3] = inhibitors of E-selectin induction by TNFa, primary screen, imaging, HUVEC, immunofluorescence, MLSMR starter and 10KST1 sets (AID 487); details: HUVEC TNFalpha-induced E-selectin immunofluorescence imaging, at 2 µM; inhibition: stronger effect = higher value; nuclei count: measured here: cell number, toxicity;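 as to inhibition: signal is fraction of cell area covered by stained E-selectin grains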;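 as to nuclei count: 100% = median nuclei count of all wells on the same plate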
# [4] = target: Voltage-gated potassium channel subunit beta-2 (Rattus norvegicus) (UniProt P62483); test: KvBeta enzyme negative modulators, primary screen, biochemical, NADPH fluorescence (AID 622;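 active = fluorescence slope higher than the sample average by over 3 SD, cut at about -0.22 in these data, passing the limit was not always enough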;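 also: slope of raw intensity against log time taken from 70 to 1610 s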); details: recombinant KvBeta, 4-cyanobenzaldehyde reduction, at 10 µM, stronger effect = higher value
# Chain of Voltage-gated potassium channel subunit beta-2 (Rattus norvegicus) (P62483 whole entry, looked up): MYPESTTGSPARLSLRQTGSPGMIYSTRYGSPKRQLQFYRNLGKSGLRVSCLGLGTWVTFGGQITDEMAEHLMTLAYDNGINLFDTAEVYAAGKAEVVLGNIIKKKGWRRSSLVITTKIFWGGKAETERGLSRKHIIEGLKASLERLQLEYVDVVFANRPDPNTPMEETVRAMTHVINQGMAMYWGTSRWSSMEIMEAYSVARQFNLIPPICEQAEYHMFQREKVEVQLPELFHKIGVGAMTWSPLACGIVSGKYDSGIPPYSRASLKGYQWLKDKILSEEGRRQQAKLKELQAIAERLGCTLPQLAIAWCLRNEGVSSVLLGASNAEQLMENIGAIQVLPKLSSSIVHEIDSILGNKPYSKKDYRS
# [5] = target: Voltage-gated potassium channel subunit beta-2 (Rattus norvegicus) (UniProt P62483); test: KvBeta positive modulators, primary screen, biochemical, NADPH fluorescence (AID 623;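 active = NADPH fluorescence slope more negative than the mean of all samples by about 3 SD, 99.7% confidence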;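 also: fluorescence intensity change per second fitted from 20 to 320 s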); details: Recombinant KvBeta, NADPH fluorescence decrease slope, 10 min; at 10 µM; stronger effect = lower value
# [6] = target: Alpha-2C adrenergic receptor (Homo sapiens) (UniProt P18825); test: modulators of alpha2C/GIRK thallium flux, primary screen, cell-based, HEK293 alpha2C/GIRK1/2 (AID 624;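 active = fluorescence slope after compound addition differing from the mean of all screened samples at 99.7% confidence, in either direction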;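 also: slope of fluorescence ratio to pre-addition baseline per second over 15 to 24 s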); details: thallium flux BTC fluorescence, at 10 µM, actives lie on both sides
# Chain of Alpha-2C adrenergic receptor (Homo sapiens) (P18825 whole entry, looked up): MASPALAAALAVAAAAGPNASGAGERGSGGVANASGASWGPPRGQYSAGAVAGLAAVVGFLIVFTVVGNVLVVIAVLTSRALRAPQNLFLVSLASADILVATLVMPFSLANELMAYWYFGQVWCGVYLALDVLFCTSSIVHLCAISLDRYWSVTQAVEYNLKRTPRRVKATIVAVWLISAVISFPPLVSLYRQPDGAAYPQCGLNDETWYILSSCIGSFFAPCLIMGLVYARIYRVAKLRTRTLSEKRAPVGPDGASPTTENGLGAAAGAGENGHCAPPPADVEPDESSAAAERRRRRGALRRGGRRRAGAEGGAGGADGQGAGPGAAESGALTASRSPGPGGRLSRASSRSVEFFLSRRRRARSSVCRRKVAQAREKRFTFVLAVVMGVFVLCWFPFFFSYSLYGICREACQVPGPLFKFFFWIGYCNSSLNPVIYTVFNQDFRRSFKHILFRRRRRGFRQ
# [7] = inhibitors of Sendai virus-induced IRF3 signaling, primary screen, TLR/RLR signaling modifier project, cell-based, Sendai virus stimulus, luciferase, 10K MLSCN set (AID 602276;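 active = inhibition at or above 50% at 10 µM; inactive = inhibition below 50%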;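 also: firefly luciferase from ISG56 promoter only with Renilla not read in this screen; 0% = Sendai virus plus DMSO and 100% = medium plus DMSO without virus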); details: HEK293 RL24 IRF3 luciferase reporter, at 10 µM, stronger effect = higher value
# [8] = inhibitors of poly I:C-induced TLR3 signaling, primary screen, cell-based, poly I:C stimulus, luciferase, 10K MLSCN set (AID 602277;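 active = inhibition of the reporter signal at or above 50%; inactive = inhibition below 50%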); details: HEK293-TLR3 RL24 IRF3 luciferase reporter, at 10 µM, stronger effect = higher value
Compound,cell count [1],inhibition [1],inhibition of aggregation [2],nuclei count [2] [%],inhibition [3],nuclei count [3] [%],fluorescence slope [4],NADPH fluorescence slope [5],slope [6],inhibition [7],inhibition [8]
Cc1nnc(SCC(=O)N2c3ccccc3CC2C)s1 (stereo not drawn),528,-31.1% (inactive),5.8% (inactive),55.7,-46.9% (inactive),136,-0.521 (inactive),-5.2e-05 (inactive),0.00417 (inactive),4.91% (inactive),-5.96% (inactive)
Clc1ccc(CSc2nnc(Cn3cnc4ccccc43)o2)cc1,618,-2.5% (inactive),20.9% (inactive),72.2,-1.1% (inactive),98.2,-0.48 (inactive),-1.4e-05 (inactive),0.00613 (inactive),-20.9% (inactive),-27.5% (inactive)
O=C(CSc1nc2ncccc2[nH]1)Nc1ccc2c(c1)OCCO2,507,1.7% (inactive),10.1% (inactive),87.8,-113% (inactive),177,-0.509 (inactive),2.9e-05 (inactive),0.00643 (inactive),-4.29% (inactive),-22.7% (inactive)
COc1ccc(-n2c(Cc3cccn3C)nnc2SCC(=O)Nc2cccc(C)c2C)cc1,816,4.6% (inactive),4.2% (inactive),105,-26.4% (inactive),110,-0.596 (inactive),-4.5e-06 (inactive),0.00595 (inactive),0.797% (inactive),27.3% (inactive)
CC(=O)CCc1c(C)[nH]c2ccccc2c1=O,360,9.1% (inactive),-8.9% (inactive),123,-3.8% (inactive),102,-0.523 (inactive),6.6e-05 (inactive),0.00588 (inactive),-9.69% (inactive),-2.97% (inactive)
O=C1CCNc2cc3ccccc3cc21,356,2.5% (inactive),32.4% (inactive),80.4,24.1% (inactive),99.3,-0.472 (inactive),-0.000147 (inactive),0.00661 (inactive),21.5% (inactive),32.3% (inactive)
CCOc1cc(C(=O)N(C)c2ccccc2)cc(OCC)c1OCC,314,5.5% (inactive),17.8% (inactive),97.5,5.8% (inactive),86.2,-0.368 (inactive),-3.2e-05 (inactive),0.00526 (inactive),18.6% (inactive),32.8% (inactive)
O=C(CCC1COc2ccccc2O1)NCC1COc2ccccc2O1 (stereo not drawn),568,2.4% (inactive),-5.5% (inactive),117,-72.2% (inactive),85.5,-0.499 (inactive),-2.5e-05 (inactive),0.0058 (inactive),13.4% (inactive),19.2% (inactive)
COc1ccc(Cl)c(NCCC(=O)O)c1,632,-4.2% (inactive),2.2% (inactive),110,-96.7% (inactive),130,-0.453 (inactive),-0.000352 (inactive),0.00574 (inactive),-8.17% (inactive),-4.52% (inactive)
COc1cccc(C(=O)OCn2nnc3ccccc3c2=O)c1OC,750,-25% (inactive),21% (inactive),99.5,-17.8% (inactive),103,-0.441 (inactive),-2.9e-05 (inactive),0.00547 (inactive),11.8% (inactive),28.8% (inactive)
CCc1cc2c(=O)n(C(C)C(=O)OC3CCCCC3)cnc2s1 (stereo not drawn),561,0% (inactive),32% (inactive),114,-73.8% (inactive),103,-0.486 (inactive),-3.4e-05 (inactive),0.00382 (inactive),-49.6% (inactive),-101% (inactive)
CSc1ccc(Cn2nnc(C(=O)NCc3ccccc3)c2N)cc1,570,-2.3% (inactive),17.3% (inactive),100,-74.8% (inactive),134,-0.478 (inactive),-2e-05 (inactive),0.00597 (inactive),5.71% (inactive),12.9% (inactive)
CCCCNC(=O)Cn1c(=O)n(C)c2ccccc21,600,6.9% (inactive),-14.7% (inactive),111,35.9% (inactive),103,-0.549 (inactive),-6.8e-06 (inactive),0.00707 (inactive),9.9% (inactive),30% (inactive)
COc1ccc(C2CC(c3cccc(C)c3)n3ncnc3N2)cc1 (stereo not drawn),595,5.1% (inactive),0% (inactive),97.8,4% (inactive),111,-0.569 (inactive),1.9e-05 (inactive),0.00625 (inactive),-16.2% (inactive),2.59% (inactive)
CC(C)Cn1c(CN2CCCCC2C)nc2c1c(=O)n(C)c(=O)n2C (stereo not drawn),693,-10% (inactive),12.5% (inactive),93,-25% (inactive),116,-0.537 (inactive),-1.5e-05 (inactive),0.00589 (inactive),2.69% (inactive),21.9% (inactive)
Cc1nc2scc(-c3cccs3)c2c(=O)n1-n1cccc1,506,10.6% (inactive),10.9% (inactive),102,-398% (inactive),140,-0.333 (inactive),1.9e-05 (inactive),0.00572 (inactive),4.56% (inactive),18.4% (inactive)
Cn1c(=O)cc(NCCc2ccccc2)[nH]c1=O,304,3.4% (inactive),-8% (inactive),116,-199% (inactive),156,-0.43 (inactive),-0.0001 (inactive),0.00647 (inactive),7.54% (inactive),27.3% (inactive)
Cc1ccc(NC(=O)C2CCCN(S(=O)(=O)c3cnc[nH]3)C2)cc1F (stereo not drawn),521,0.9% (inactive),7.3% (inactive),99.9,-108% (inactive),126,-0.521 (inactive),-4.2e-05 (inactive),0.00688 (inactive),22.4% (inactive),21.8% (inactive)
CC1CCN(CCc2nc3cc(NS(=O)(=O)c4ccc(F)cc4)ccc3n2C)CC1,392,6.1% (inactive),13.2% (inactive),97.6,-31.1% (inactive),106,-0.5 (inactive),-3.1e-05 (inactive),0.00517 (inactive),5.27% (inactive),16% (inactive)
CCn1c(SCC(=O)Nc2ccc(C(=O)OC)cc2)nnc1-c1cccs1,654,11.5% (inactive),24.6% (inactive),110,42.7% (inactive),106,-0.379 (inactive),-5.2e-05 (inactive),0.00499 (inactive),14.1% (inactive),12.6% (inactive)
CC(C)Cn1c(N)c(C(=O)NCc2cccs2)c2nc3ccccc3nc21,250,-2.4% (inactive),-3.1% (inactive),68.4,-1.8% (inactive),97.2,-0.474 (inactive),7.5e-06 (inactive),0.00389 (inactive),14.5% (inactive),-0.686% (inactive)
Cc1ccc(-c2noc(C3CCCN(C(=O)c4ccccc4)C3)n2)o1 (stereo not drawn),490,5.2% (inactive),-19.1% (inactive),112,-102% (inactive),125,-0.372 (inactive),-1.7e-05 (inactive),0.00371 (inactive),-20% (inactive),-111% (inactive)
O=C(O)CCCC(=O)Nc1nc(-c2ccc(F)cc2)cs1,392,-1.3% (inactive),-6.1% (inactive),94.3,-90.5% (inactive),141,-0.327 (inactive),-1.1e-05 (inactive),0.00291 (inactive),6.78% (inactive),14.9% (inactive)
COc1ccc(CCNC(=O)c2ccncc2)cc1OC,162,-18.8% (inactive),10.4% (inactive),95.7,11.2% (inactive),90,-0.499 (inactive),-4.1e-05 (inactive),0.00561 (inactive),17.7% (inactive),19.9% (inactive)
O=C(CSc1nc2ccccc2s1)N1CCOCC1,330,0.5% (inactive),-12.6% (inactive),105,-38.9% (inactive),118,-0.525 (inactive),-1.9e-05 (inactive),0.00424 (inactive),-27.4% (inactive),-58.1% (inactive)
Nc1cc(N)cc(-c2nc3ccccc3o2)c1,595,-1.3% (inactive),-3.7% (inactive),109,-53.9% (inactive),116,-0.56 (inactive),-4.4e-05 (inactive),0.00618 (inactive),-12.2% (inactive),-26% (inactive)
CCOCCCNC(=O)C1CCC(CNS(=O)(=O)c2cccc3nsnc23)CC1 (stereo not drawn),808,6.8% (inactive),-28.4% (inactive),103,-19.9% (inactive),119,-0.476 (inactive),-4.4e-05 (inactive),0.00547 (inactive),8.12% (inactive),22.9% (inactive)
Cc1csc2ncc(C(=O)Nc3ccccc3Cl)c(=O)n12,677,5.8% (inactive),-20% (inactive),95.1,-12.3% (inactive),116,-0.486 (inactive),5.1e-06 (inactive),0.00716 (inactive),-29% (inactive),-83.1% (inactive)
